# In PubChem BioAssay (NCATS):
# Records with an inconclusive call do not appear. Where a call stands in place of a potency, no number is given. Unmarked numbers belong to inactive results. Activity calls are given as the source filed them. Calls come from the whole dose curve; as a rule, active = well fitted inhibition curve with a large enough effect; inconclusive = small, poorly fitted or top-dose-only effect; inactive = flat fitted curve, though single readings scatter.
# Biological target: Calcium and integrin-binding protein 1 (Homo sapiens) (UniProt Q99828)
# Assay: Primary qHTS for Identification of Calcium Integrin Binding Protein 1 (CIB1) Competitor (AID 1508620);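 note: GST tagged CIB1 binding a fluorescein labelled alphaIIb integrin peptide tracer; top concentration of the series differs between compounds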
# Details: CIB1-GST / FITC-alphaIIb peptide fluorescence polarization; series mostly up to 114 µM
# Method in brief: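 Fluorescence polarization competition: CIB1-GST (1 uM final) preincubated with compound 15 min at room temperature, then FITC-labeled alphaIIb peptide (100 nM final) added for another 15 min. Polarization read at Ex 480/Em 540.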
# Chain of Calcium and integrin-binding protein 1 (Homo sapiens) (Q99828 whole entry, looked up): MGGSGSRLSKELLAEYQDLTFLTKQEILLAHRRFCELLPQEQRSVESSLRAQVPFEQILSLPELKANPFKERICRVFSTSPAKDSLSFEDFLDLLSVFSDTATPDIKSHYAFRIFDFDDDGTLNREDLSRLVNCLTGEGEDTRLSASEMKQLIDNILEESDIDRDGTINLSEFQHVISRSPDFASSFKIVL
SMILES,Potency,"activity change, negative = inhibition"
CC(C)=CCC/C(C)=C/CO[C@@H]1O[C@H](CO)[C@@H](O)[C@H](O)[C@H]1O,inactive,
CC(C)CCC1(O)C(=O)C(C)(C)C(O[C@@H]2O[C@H](CO)[C@@H](O)[C@H](O)[C@H]2O)C(C)(C)C1O (some centres undefined),inactive,
C[C@@H]1C(=O)OC[C@H]2C(C(=O)O)=C[C@@H]3CC(C)(C)C[C@]312,inactive,
C[C@@H]([C@@H](O)c1ccc(O)cc1)N1CCC(O)(c2ccccc2)CC1,inactive,
C/C=C(\C)C(=O)O[C@H]1[C@@H](O[C@]2(COC(=O)CC(C)C)O[C@H](COC(=O)C(C)CC)[C@@H](OC(C)=O)[C@@H]2O)O[C@H](COC(C)=O)[C@@H](O)[C@@H]1O (some centres undefined),inactive,
Cc1[nH]c2ccccc2c1CCNC(=O)c1ccccc1F,inactive,
Cc1ccc(C)c(OCCn2cc(C(=O)O)c3ccccc32)c1,inactive,
CC(=O)O[C@@H]1[C@H](O)[C@@H](O[C@@H]2O[C@@H](C)[C@H](O[C@@H]3OC[C@@H](O)[C@H](O[C@@H]4OC[C@@H](O)[C@H](O)[C@H]4O)[C@H]3O)[C@@H](O[C@@H]3O[C@H](CO)[C@@H](O)[C@H](O)[C@H]3O)[C@H]2O)[C@H](OC(=O)[C@]23CCC(C)(C)C[C@H]2C2=CCC4[C@@]5(C)CC[C@H](O[C@@H]6O[C@H](C(=O)O)[C@@H](O)[C@H](O[C@@H]7OC[C@@H](O)[C@H](O)[C@H]7O)[C@H]6O[C@@H]6O[C@H](CO)[C@H](O)[C@H](O)[C@H]6O)[C@@](C)(C=O)C5CC[C@@]4(C)[C@]2(C)CC3)O[C@@H]1C (some centres undefined),,-6.59% [at 12.4 µM]
CC(C)(C)Nc1nc(Nc2ccc(C(N)=O)cc2)cc(N)c1C#N,inactive,
C=C1C(=O)OC2C1C(O)CC1(C)C(O)CCC(C=O)C21 (centres undefined),inactive,
CC1(C)CCCC2(C)C1CC=C1C(=O)OC(O)C12O (centres undefined),inactive,
OC[C@@]1(O)CO[C@@H](OC[C@H]2O[C@@H](Oc3c[nH]c4ccccc34)[C@H](O)[C@@H](O)[C@@H]2O)[C@@H]1O,inactive,
C=C(C)C1CCC(C)C12CC(O)C1(C)OC1C2OC(=O)C(N)CCC(=O)O (centres undefined),inactive,
CC1(C)CC[C@]2(C(=O)O[C@@H]3O[C@H](CO)[C@@H](O)[C@H](O)[C@H]3O)CC[C@]3(C)C(=CCC4[C@@]5(C)CC[C@H](O[C@@H]6O[C@H](C(=O)O)[C@@H](O)[C@H](O)[C@H]6O)C(C)(C)C5CC[C@]43C)C2C1 (some centres undefined),inactive,
NC(=O)[C@H](O[C@@H]1O[C@H](CO)[C@@H](O)[C@H](O)[C@H]1O)c1ccccc1,inactive,
CC1C(=O)OCC2=CCN3CCC(OC(=O)C(C)(O)C1(C)O)C23 (centres undefined),inactive,
CC1(C)CCCC2(C)C1C(O)C=C(CO)C2(O)CO (centres undefined),inactive,
CC(=O)NC1=NN(C(C)=O)C(C)(c2ccccc2)S1 (centres undefined),inactive,
CC(C)[N+]1(C)C2CCC1CC(OC(=O)C(CO)c1ccccc1)C2 (centres undefined),inactive,
NC1CCCCN(c2c(F)cc3c(=O)c(C(=O)O)cn(C4CC4)c3c2Cl)C1 (centres undefined),inactive,
CC1=CC(=O)CC2C1(O)CCC(C)C21CC(c2ccoc2)OC1=O (centres undefined),inactive,
COc1cc(O)cc(C)c1C(=O)O[C@@H]1[C@H](O)[C@@H](CO)O[C@H]1n1ccc(=O)[nH]c1=O,inactive,
CC1=CCC2C(C)(C)CCC[C@]2(C)[C@@]12CC[C@](C)(CC(=O)O)O2 (some centres undefined),inactive,
COC(=O)/C=C/C12COC(C)(C)C1C(O)C(OC(C)=O)C1(C)C2CCC2(C)C(c3ccoc3)OC(=O)C3OC321 (centres undefined),inactive,
Cc1cc(C)c(CNC(=O)c2cc(-c3ccc(CN4CCOCC4)cc3)cc3c2cnn3C2CCCC2)c(=O)[nH]1,inactive,
CCC(C)/C=C(C)/C=C/c1cc2c(cn1)C(=O)C(C)(OC(C)=O)C(O)=C2Cl (centres undefined),inactive,
COc1c2c(c(C)c3c1C(=O)OC3)OC1(C)CC(O)C34OC(OC)(CC(OC(C)=O)C3(C)C1C2)OC4(C)C (centres undefined),inactive,
O=C(O)CC(=O)OC[C@H]1O[C@@H](Oc2ccc3c(c2)OC[C@H]2c4cc5c(cc4O[C@@H]32)OCO5)[C@H](O)[C@@H](O)[C@@H]1O,inactive,
C[C@@H]1O[C@@H](O[C@@H]2[C@@H](O)[C@H](O[C@H]3CC[C@@]4(C)C(CC[C@]5(C)C4CC=C4[C@@H]6CC(C)(C)CC[C@]6(C(=O)O[C@@H]6O[C@H](CO)[C@@H](O)[C@H](O)[C@H]6O)CC[C@]45C)C3(C)C)O[C@H](C(=O)O)[C@H]2O)[C@H](O)[C@H](O)[C@H]1O (some centres undefined),inactive,
